Source: PubChem BioAssay (NCATS)
Where “and” joins values, the source holds several entries; their conditions need not be identical. Equal values may be shown once. Unmarked numbers belong to inactive results. Results filed as inconclusive are left out. A call without a number means that no potency is given here. Calls of active or inactive are those of the source. The call rests on the fitted dose curve; in most records, active means well fitted curve in the direction sought with a large enough effect; inconclusive means small, poorly fitted or top-dose-only effect, or another doubt; inactive means no such curve, though single readings can be large; an effect the other way counts as inactive or inconclusive.

What was measured:
[1] = Primary qHTS for inhibitors of nuclear receptor binding SET domain protein 2 (NSD2) in an isogenic RCH-ACV NSD2 p.E1099K mutant (9B) (AID 1645876); further: nearly all actives have a fitted effect of over 70% in size; further: potency means the concentration at half of the fitted maximal effect
[2] = Primary qHTS for inhibitors of nuclear receptor binding SET domain protein 2 (NSD2) in an RCH-ACV wild type WT cells (2C) (AID 1645877); further: nearly all actives have a fitted effect of over 70% in size; further: potency means the concentration at half of the fitted maximal effect
[3] = biological target: Glutathione peroxidase 1 (Homo sapiens) (UniProt P07203); test: Primary qHTS Assay for Inhibitors of Recombinant Selenoprotein Glutathione Peroxidase 1 (GPX1) (AID 1845191); further: nearly all actives have a fitted effect of over 65% in size
Outline: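 10 nM GPX1 + cpd, 30 min RT; start w/ 1 mM GSH, 0.5 mM cumene hydroperoxide, 0.5 mM NADPH, 100 nM GR, 0.01% BSA; buffer 50 mM Tris-HCl pH 7.5, 2 mM EDTA, 150 mM NaCl; Fl 340/450, 0 & 15 min.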

[4] = biological target: Phospholipid hydroperoxide glutathione peroxidase GPX4 (Homo sapiens) (UniProt P36969); test: Primary qHTS Assay for Inhibitors of Recombinant Selenoprotein Glutathione Peroxidase 4 (GPX4) (AID 1845192); further: nearly all actives have a fitted effect of over 65% in size
Outline: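 NADPH consumption, followed by fluorescence at 340/450 nm between 0 and 15 min, reports GPX4 activity via coupled glutathione reductase (100 nM). Enzyme 200 nM was pre-exposed to compound 30 min; 0.5 mM cumene hydroperoxide and 1 mM GSH served as substrates.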

[5] = biological target: Luciferin 4-monooxygenase (Photinus pyralis) (UniProt P08659); test: Primary firefly luciferase (FLuc) qHTS assay for identification of artifact compounds. (AID 1845220); further: nearly all actives have a fitted effect of over 60% in size
Outline: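 Compounds sat 15 min at room temperature with 10 uM luciferin and 10 uM ATP (pH 7.6 Tris acetate). Firefly luciferase (10 nM final) was then added, and luminescence was read 5 min later. Data normalized to no-enzyme and DMSO controls were Hill-fitted.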

[6] = Primary fluorescence-based thiol-reactive (MSTI) qHTS assay for identification of artifact compounds. (AID 1845221); further: nearly all actives have a fitted effect of over 65% in size; further: potency means the concentration at half of the fitted maximal effect
Outline: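 One-hour, room-temperature, dark incubation of compound with 4 uM MSTI in PBS (pH 7.4, 2% DMSO) precedes a fluorescence read at 525 nm excitation, 598 nm emission; Hill-equation fitting yields concentration-response values.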

[7] = system: Nanoluciferase (engineered Oplophorus gracilirostris luciferase); test: Primary Nanoluciferase (NLuc) qHTS assay for identification of artifact compounds. (AID 1845222); further: series mostly up to about 54 µM
Outline: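 Luminescence from secreted NLuc (filtered, 1:55-diluted S16 cell medium) read 5 min after Nano-Glo substrate; compounds preincubated 15 min, RT. Hill fits of inhibition normalized to DMSO and no-enzyme.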

Glutathione peroxidase 1 (Homo sapiens), sequence (P07203 whole entry, looked up): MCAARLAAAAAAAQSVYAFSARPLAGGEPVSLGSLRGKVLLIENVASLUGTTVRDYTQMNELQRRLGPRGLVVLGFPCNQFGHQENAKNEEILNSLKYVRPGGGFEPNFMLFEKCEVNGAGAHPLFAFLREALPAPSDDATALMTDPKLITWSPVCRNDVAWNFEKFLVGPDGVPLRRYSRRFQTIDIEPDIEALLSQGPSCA
Phospholipid hydroperoxide glutathione peroxidase GPX4 (Homo sapiens), sequence (P36969 whole entry, looked up): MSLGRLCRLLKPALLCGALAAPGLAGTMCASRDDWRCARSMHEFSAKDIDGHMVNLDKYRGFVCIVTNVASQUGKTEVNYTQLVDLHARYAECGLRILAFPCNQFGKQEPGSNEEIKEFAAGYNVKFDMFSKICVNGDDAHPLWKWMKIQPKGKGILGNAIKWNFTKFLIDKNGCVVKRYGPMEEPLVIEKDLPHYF

Row | SMILES | Potency [1] | Potency [2] | Potency [3] | Potency [4] | Potency [5] | Potency [6] | Potency [7]
1 | Cc1c(NC(=O)OC[C@@H]2COCCN2)cn2ncnc(Nc3ccc4c(cnn4Cc4cccc(F)c4)c3)c12 | 16.6 µM (active) | 14.8 µM (active) | inactive | inactive | inactive | inactive | inactive
2 | COc1ccc(F)c(F)c1C(=O)c1cnc(NC2CCN(S(C)(=O)=O)CC2)nc1N | 325 nM (active) and 662 nM (active) | 325 nM (active) and 525 nM (active) | inactive | inactive | inactive | inactive | inactive
3 | CN1CCN(Cc2ccc(NC(=O)Nc3ccc(Oc4cc(NC(=O)C5CC5)ncn4)cc3)cc2C(F)(F)F)CC1 | 91.6 nM (active) and 166 nM (active) | 91.6 nM (active) and 186 nM (active) | inactive | inactive | inactive | inactive | inactive
4 | O=C(Nc1cn[nH]c1-c1nc2ccc(CN3CCOCC3)cc2[nH]1)NC1CC1 | 325 nM (active) and 366 nM (active) and 166 nM (active) | 64.9 nM (active) and 58 nM (active) and 59 nM (active) | inactive | inactive | inactive | inactive | inactive
5 | NCC(=O)Nc1ccc(-n2nc(C(F)(F)F)cc2-c2ccc3c(ccc4ccccc43)c2)cc1 | 1.15 µM (active) and 1.48 µM (active) | 4.09 µM (active) and 2.09 µM (active) | inactive | inactive | inactive | inactive | inactive
6 | CC(=O)Nc1nc(C)c(-c2ccc(Cl)c(S(=O)(=O)NCCO)c2)s1 | 1.32 µM (active) | 1.32 µM (active) | inactive | inactive | inactive | inactive | inactive
7 | CCN(CC)CCNC(=O)c1ccc2nc(-c3ccccc3)c(-c3ccc(CN4CCC(n5c(=O)[nH]c6ccccc65)CC4)cc3)nc2c1 | 2.58 µM (active) and 3.32 µM (active) | 2.58 µM (active) and 4.17 µM (active) | inactive | inactive | inactive | inactive | inactive
8 | Cn1cc(-c2[nH]c3cc(NC(=O)[C@H](N)C4CCCCC4)cc4c3c2C=NNC4=O)cn1 | 578 nM (active) and 833 nM (active) | 728 nM (active) and 742 nM (active) | inactive | inactive | inactive | 21.2 µM (active) | inactive
9 | CCCn1c(=O)c2[nH]c(-c3cnn(Cc4cccc(C(F)(F)F)c4)c3)nc2n(CC)c1=O | inactive | inactive | inactive | inactive | inactive | inactive | inactive
10 | CCCCOc1c(C(=O)c2c(F)cc(C)cc2F)cnc2n[nH]cc12 | 0.817 µM (active) | 578 nM (active) and 235 nM (active) | inactive | inactive | inactive | inactive | inactive
11 | c1ccc2c(CCNc3ccc(Nc4ccncc4)cc3)c[nH]c2c1 | 728 nM (active) and 332 nM (active) | 578 nM (active) and 296 nM (active) | inactive | inactive | inactive | 2.67 µM (active) | inactive
12 | COc1cc(-c2nn(C3CCC(N4CCN(C(C)=O)CC4)CC3)c3ncnc(N)c23)ccc1NC(=O)c1cc2ccccc2n1C (centres undefined) | 183 nM (active) and 590 nM (active) | 258 nM (active) and 1.05 µM (active) | inactive | inactive | inactive | inactive | inactive
13 | CC[C@@H]1C(=O)N(C)c2cnc(Nc3ccc(C(=O)NC4CCC(N5CCN(CC6CC6)CC5)CC4)cc3OC)nc2N1C(C)C (some centres undefined) | 36.5 nM (active) and 16.3 nM (active) and 41.7 nM (active) | 36.5 nM (active) and 41.1 nM (active) and 37.2 nM (active) | inactive | inactive | inactive | inactive | inactive
14 | CN(C1CCc2c(c3ccccc3n2CC(=O)O)C1)S(=O)(=O)c1ccc(F)cc1 (centres undefined) | inactive | inactive | inactive | inactive | inactive | 2.67 µM (active) and 2.12 µM (active) | inactive
15 | Cc1[nH]nc2ccc(-c3cncc(OC[C@@H](N)Cc4ccccc4)c3)cc12 | 325 nM (active) and 263 nM (active) | 326 nM (active) and 186 nM (active) | inactive | inactive | inactive | inactive | inactive
16 | CCNC(=O)Nc1ccc2ncc(Nc3ccc(C)cc3)nc2n1 | inactive | inactive | inactive | inactive | inactive | inactive | inactive
17 | CNC(=O)c1ccc(-c2cnc3ncc(Cc4ccc5ncccc5c4)n3n2)cc1F | inactive | inactive | inactive | inactive | inactive | inactive | inactive
